Where “and” joins values, the source holds several entries; their conditions need not be identical. Identical values can stand only once. This is part of a sample that, as a whole, favours compounds with a hit. Of some 83,000 tested, about 20% had one in any assay.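 Treatment: one concentration, 48 hours, 96-well format. Scoring: percent growth, with anything below 10 considered active.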 Calls of active or inactive are those of the source.

In the assay the test system is MDA-MB-468 breast. In words: NCI-60 one-dose screen, 48 h (100 = growth as untreated, 0 = no growth, -100 = all killed). The conditions noted are these: 10 µM unless noted.
On to `O=C1c2ccccc2C(=O)N1/N=C/c1ccc2c(c1)OCO2`, for which the growth is 103% (inactive).

Turning to `CC(NNC(=S)N1CCCCCC1)c1ccc2ccccc2n1` (stereo not given), the growth was 30.3% (inactive).

As for `CC(C)CCC(=O)[C@@H](C)[C@H]1[C@@H](OC2OCC(O)C(O)C2NS(C)(=O)=O)C[C@H]2[C@@H]3CC=C4C[C@@H](O)CC[C@]4(C)[C@H]3CC[C@]12C` (stereo not given in full), the growth was 43.8% (inactive).

Regarding `Cc1ccc(NC(=O)C(Cl)Cl)cc1`, the growth was 90.9% (inactive).

`CC1(C)CN(c2cnc(C(=O)Nc3cc(F)cc4cccnc34)cn2)CCN1`: the growth is 17.8% (inactive).

For the compound `O=c1[nH]c(CCl)nc2c1cnn2-c1ccccc1`, the growth was 96.6% (inactive).

As to `N#Cc1c(-c2ccc(Cl)cc2)nc(NN=Cc2ccco2)nc1N1CCOCC1`, the growth is 30.9% (inactive).

In the case of `CN(C)CCOc1nc2c3cc([N+](=O)[O-])ccc3nn2c2ccccc12`, the growth is 60.2% (inactive).

On to `O=S(=O)(O)c1ccc(Cl)cc1`, for which the growth is 105% (inactive).

In the case of `NC(=O)c1cc(Cl)ccc1NC(=O)c1ccccc1-c1ccccc1`, the growth was 25.4% (inactive).

On to `O=C(c1ccc(F)cc1)C1CCN(CCn2c(=O)[nH]c3ccccc3c2=O)CC1`, for which the growth is 104% (inactive).

With `CCN(CC)CCCNc1ccnc2cc3ccccc3cc12`, the growth was 75.9% (inactive).

As for `Cc1ccccc1NC(=O)N/C(N)=N/c1nc2ccccc2s1`, the growth is 1.56% (active).

Regarding `CCOc1ccc(NC2=C(Cl)C(=O)c3ccccc3C2=O)cc1`, the growth was 64.9% (inactive).

`CN(C)CCC(=O)c1ccc(Cl)cc1`: the growth was 97.3% (inactive) and 97.2% (inactive).

As to `Cc1cc(C)c(CC(=O)O)c(C)c1`, the growth is 111% (inactive).

With `Cc1ccccc1COc1ccc(-c2ccnn2-c2ccc(Cl)cc2)cc1`, the growth was 41.1% (inactive).

On to `O=c1cc(-c2ccccc2)nc2sc(-c3c[nH]c4ccc(Br)cc34)nn12`, for which the growth was 87.2% (inactive).

As for `O=S(=O)(Nc1ccc(Cl)c(C(F)(F)F)c1)c1ccc(-c2cnc(C3CC3)o2)cc1`, the growth is -7.54% (active).

For the compound `Cc1ccc(S(=O)(=O)NCCNc2cc(-c3cn(C(C)(C)C)nc3-c3cccc(O)c3)ccn2)cc1`, the growth was 35.8% (inactive).

As to `COC(=O)Nc1nc2ccc(C(=O)c3ccc(F)cc3)cc2[nH]1`, the growth was 25.9% (inactive).

For the compound `C=C1CC2(OC1=O)C(=O)N(CCCCCCCCCCCCN1C(=O)C3(CC(=C)C(=O)O3)c3ccccc31)c1ccccc12` (stereo not given), the growth is 70.2% (inactive).

Consider `CCCCC/C=C/C(C)=C/C1CC(C)C/C=C/CCC(O)C(OC(N)=O)CCC(C)CC(O)C(C)C(=O)O1` (stereo not given), for which the growth was 94.9% (inactive).

Take `COc1ccccc1C(=O)Nc1cccc2c1C(=O)C(=O)C=C2`: the growth is 103% (inactive).

As for `CCN1CCN(C(=O)[C@]23CCC(C)(C)C[C@H]2C2=CC[C@@H]4[C@@]5(C)CC/C(=N/O)C(C)(C)[C@@H]5CC[C@@]4(C)[C@]2(C)CC3)CC1`, the growth was 47% (inactive).

In the case of `O=C(NCc1ccc(Cl)cc1Cl)C1CCC(=O)N1c1cccs1` (stereo not given), the growth was 115% (inactive).

Consider `O=C1Nc2ccccc2/C1=C/C(=O)c1ccc(N2CCCC2)cc1`, for which the growth is 5.3% (active).

For the compound `CCOC(=O)c1cc(C(=O)c2cc(OC)cc(OC)c2)n2ccc3ccccc3c12`, the growth is 74.5% (inactive).

With `CC12CC3CC1C(C(=O)O2)C3C(=O)O` (stereo not given), the growth is 103% (inactive).

On to `CCOC(=O)c1c(C)nc2c(c1N)CC(=O)N2Cc1cc(OC)c(OC)c(OC)c1`, for which the growth was -4.22% (active).

`CC/C(=C(/c1ccc(Cl)cc1)c1ccc(OCCN2CCCCC2)cc1)c1ccc(Cl)cc1`: the growth is 51.9% (inactive).

Take `ClC(Cl)c1nc(-c2ccccc2)n2nc(-c3ccccc3)cc2n1`: the growth was -52.3% (active).

Consider `COc1ccc2c(c1)nc(N)c1c3cccnc3cn21`, for which the growth is 13.4% (inactive).

Consider `CN(C)C(=S)N=Nc1c(O)[nH]c2ccccc12`, for which the growth is -2.36% (active).

As for `C/C(=N\NC(=S)N1CCCCC1)c1ccccn1`, the growth is -27.4% (active).

In the case of `Nc1cc(-c2c[nH]c3ccc(Br)cc23)nc2cc(-c3c[nH]c4ccc(Br)cc34)nn12`, the growth is -4.03% (active).

Regarding `O=C1NCCc2c1noc2-c1ccccc1`, the growth is 99.2% (inactive).

With `O=C(Nc1ccc2ncnc(Nc3ccc(Oc4cccc(F)c4)c(Cl)c3)c2c1)c1ccc(CN2CCOCC2)cc1`, the growth was 18.8% (inactive).

Take `CCn1cc(-c2cc(-c3ccc(Cl)cc3)nc(N)n2)c(-c2ccc(Br)cc2)n1`: the growth is 72.7% (inactive).

As for `Nc1c2ccccc2nc2ccccc12` (tested in a mixture with another compound), the growth was -18.6% (active).

The values above are taken from PubChem BioAssay (NCI).
